# Screening data from PubChem.
# Shown are actives, neighbours in structure and some others; about 6% of the full set was active somewhere.
# D3 antag = qHTS of D3 Dopamine Receptor Antagonist: qHTS; D(3) dopamine receptor (Homo sapiens), P35462; D3R cells, DiscoveRx beta-arrestin luminescence, antagonist mode; stronger effect = lower value; max response, negative = inhibition, %; hit rate 2.5% among 360,000; in the data active means max response below about -50%; inconclusive means no clear call, values can overlap the other calls; further: on the % scale 0 is the no-effect control and ±100 the full control effect
#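 Cells expressing the human receptor were seeded at 1500 cells/well, incubated overnight at 37 degrees C in 5% CO2, then exposed to library compounds with dopamine controls for 90 minutes at 37 degrees C before luminescent detection.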
# D1 antagonist = Antagonist of Human D 1 Dopamine Receptor: qHTS. HEK293 TREx D1 cells, calcium flux, dopamine EC80; stronger effect = lower value. activity change, negative = inhibition, % at 10 µM. hit rate 3.2% among 360,000; in the data active means activity change below about -30%; further: on the % scale 0 is the no-effect control and ±100 the full control effect
# Target sequence (P21728 whole entry, looked up): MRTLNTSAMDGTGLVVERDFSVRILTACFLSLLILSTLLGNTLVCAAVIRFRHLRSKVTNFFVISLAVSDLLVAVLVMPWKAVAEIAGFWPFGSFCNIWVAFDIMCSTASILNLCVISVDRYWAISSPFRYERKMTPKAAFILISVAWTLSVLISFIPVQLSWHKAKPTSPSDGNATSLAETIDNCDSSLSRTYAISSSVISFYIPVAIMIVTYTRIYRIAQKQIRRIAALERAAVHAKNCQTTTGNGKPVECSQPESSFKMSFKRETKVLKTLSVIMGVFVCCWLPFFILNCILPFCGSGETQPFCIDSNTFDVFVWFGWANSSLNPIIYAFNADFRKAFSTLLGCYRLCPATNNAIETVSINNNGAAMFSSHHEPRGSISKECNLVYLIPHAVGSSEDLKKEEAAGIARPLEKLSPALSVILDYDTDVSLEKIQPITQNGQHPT
#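 Inducible Hek293 Trex D1 cells (tetracycline, overnight, 30 C). Calcium dye 30–90 min RT. Antagonist mode: EC80 dopamine added after 180 s compound read.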
# D1 ag = Allosteric Agonists of the Human D1 Dopamine Receptor: qHTS; AID 504660, 2011; activation, % at 2 µM; HEK293 T-REx D1 cells, calcium flux, agonist mode; D(1A) dopamine receptor (Homo sapiens), P21728; hit rate 1% among 360,000; in the data active means activation above about 30%; further: 0% is about no effect
#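 Agonism was scored from calcium flux recorded over 180 s (1 read/s) after pintool compound addition, following a 10-cycle baseline. Cells were inducible force-coupled HEK293 TREx D1, plated overnight at 30 C and loaded with no-wash calcium dye.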
# D1 PAM = Potentiators of Human D1 Dopamine Receptor: qHTS. D(1A) dopamine receptor (Homo sapiens), P21728. HEK293 TREx D1 cells, calcium flux, dopamine EC20 potentiation. potentiation, % at 10 µM. hit rate 0.036% among 360,000; in the data active means potentiation above about 30%; further: 0% is about no effect
# DRD3 agonist = qHTS of D3 Dopamine Receptor Agonist: qHTS; D(3) dopamine receptor (Homo sapiens), P35462; max activation, %; hit rate 0.58% among 410,000; D3R DiscoveRx beta-arrestin cells, luminescence, 90 min; in the data active means max activation above about 30%; further: 0% is about no effect
#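 Agonist mode: compounds and dopamine controls were applied to plated cells for 90 min at 37 degrees C after an overnight attachment at 1500 cells/well. Luminescent read-out followed 30 - 60 minutes at room temperature with DiscoveRx detection reagent.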
# * hit, by the source's call; ? = inconclusive; nt = no result given; ! = not active in a repeat.
SMILES,D3 antag,D1 antagonist,D1 ag,D1 PAM,DRD3 agonist
CCCNC(=O)NS(=O)(=O)c1cnccc1Sc1ccc(Cl)cc1,0.0,9.2,1.2,-2.9,-4.8
COc1ccc(/C(C)=N\Nc2nc(-c3ccc(Cl)cc3)cc(C(F)(F)F)n2)cc1OC,34.5,-9.7,2.2,-8.9,44.6*
N#C/C(=N\Nc1cccc([N+](=O)[O-])c1)C(=O)c1ccc(Br)cc1,?,-34.2*,21.3,-2.9,-3.6
CC(C)Cn1c(C(C)NC(=O)Cc2ccccc2)nc2ccccc21 (centres undefined),-11.1,-5.9,-3.4,-0.8,-10.4
Cc1oc(-c2cccs2)nc1CN1CCC(c2ccccc2)CC1,-90.6*,1.6,0.7,-2.2,-27.1
CCN(CC)c1ccc(NC(=O)Cn2cc3c(n2)CCCC3)c(C)c1,nt,10.9,2.0,-1.1,-9.1
CCN(CC)c1ccc(/C=c2/sc3nnc(-c4ccccc4C)n3c2=O)cc1,-17.1,-25.0,31.2*,-4.5,-7.8
CC1CCC(C(C)C)C(OC(=O)Cn2c(-c3ccc(Br)cc3)[n+](C)c3ccccc32)C1 (centres undefined),-66.6*!,-2.9,-3.7,-1.9,-7.9
O=C(CN(c1ccc(Cl)c(C(F)(F)F)c1)S(=O)(=O)c1ccccc1)N1CCc2ccccc2C1,nt,-17.8,6.0,-0.2,6.3
CCSc1nnc(NC(=O)Cc2ccc(OC)cc2)s1,6.1,-47.3*,-0.1,-9.4,-1.9
CCC[C@@]1(CCc2ccccc2)CC(O)=C([C@H](CC)c2cccc(NS(=O)(=O)c3ccc(C(F)(F)F)cn3)c2)C(=O)O1,nt,nt,nt,nt,5.0
O=C(C[C@H]1CC[C@@H](NS(=O)(=O)c2ccccc2)[C@@H](CO)O1)NCc1ccc(Cl)c(Cl)c1,2.3,nt,nt,nt,5.2
CC[C@H](C)[C@@H](C(=O)NCCCCCCCCCCC(=O)N1CCN(C(=O)OC(C)(C)C)CC1)n1cc(CCCCCNC(=O)OC(C)(C)C)nn1,-8.2,-31.0*,12.3,-9.2,0.3
Cc1ccc(-n2nc(C)c3c(C(F)(F)F)cc(-c4cccnc4)nc32)cc1Cl,nt,-1.3,0.2,2.8,10.3
CCCC(=O)Nc1cccc(NC(=O)c2ccc(C)c([N+](=O)[O-])c2)c1,-11.9,-33.5*,-0.6,-7.2,-2.7
CN(C)c1ccc(-c2ccnc3c2CC(C)(C(=O)Nc2ccc(F)c(Cl)c2)O3)cc1 (centres undefined),-23.7,nt,nt,nt,69.3*
Cc1ccc(-c2nnc(Nc3ccc4c(c3)OCO4)c3ccccc23)cc1S(=O)(=O)NCCO,-13.6,-33.6*,0.7,-6.0,-4.5
O=C(CN(C(=O)CCC(=O)Nc1ccccn1)c1cccc(F)c1)NCc1ccc(F)cc1,0.1,25.9,2.9,2.0,31.7*
CC(O)c1nc2ccccc2n1CCOc1ccccc1 (centres undefined),?,-46.1*,42.8*,0.9,-7.1
Fc1cccc(NC(=S)N2CCN(c3ccccn3)CC2)c1,-8.8,-13.0,5.7,-10.7,-5.2
CCC(=O)N1CCc2cc(Br)cc(S(=O)(=O)N3CCCCCC3)c21,-64.2*,3.2,-0.9,-3.2,2.9
COc1cccc(N2CCN(C(=O)C3CCCN(S(=O)(=O)c4cccc5nsnc45)C3)CC2)c1 (centres undefined),nt,-10.4,2.4,-0.1,13.4
Cc1ccc(CN2CCN(CC(=O)N/N=C/c3ccccc3F)CC2)cc1,-22.8,6.8,1.5,-3.0,-9.8
CCOc1ccc(C(=O)CCC(=O)N2CCN(c3ncccn3)CC2)cc1,38.2,-1.6,2.9,2.6,5.0
Fc1ccccc1N1CCN(Cc2cnc(Cl)s2)CC1,-20.6,-9.8,-0.4,-4.0,49.7*
SMILES,D3 antag,D1 antagonist,D1 ag,D1 PAM,DRD3 agonist
Cc1ccc(-c2cnn3c(N4CCOCC4)cc(C)nc23)cc1,-2.1,-7.8,0.7,-10.2,-3.8
O=C(c1ccco1)N1CCN(C/C=C/c2ccccc2)CC1,-108.7*,9.8,3.0,-0.8,-19.7
CC(=O)N1CCN(c2ccc(S(=O)(=O)NCCN(C(C)C)C(C)C)cc2[N+](=O)[O-])CC1,1.0,16.4,3.5,-2.5,3.0
CCc1ccc(N(CC)C(=O)Cn2cnc3sc(C)c(S(=O)(=O)N4CCN(c5ncccn5)CC4)c3c2=O)cc1,nt,-8.2,-0.6,0.8,0.8
Fc1ccc(Nc2nc(N3CCOCC3)c3ccccc3n2)cc1,25.5,0.2,3.2,-11.1,-1.4
C=CCn1c(NCc2c[nH]c3ccccc23)nc2ccccc21,?,-58.6*,0.7,-13.8,-3.9
Cc1cc2cc(CNC(=O)Cc3ccc([N+](=O)[O-])cc3)ccc2n1C,-23.2,-31.2*,3.3,-14.2,-9.6
CCCCC(c1nnnn1CC1CCCO1)N1CCN(c2cc(Cl)ccc2C)CC1 (centres undefined),-86.2*,27.1,1.6,-3.0,-0.3
O=C(O)c1ccc(OCCN2CCCC2=O)cc1,0.5,-1.0,3.8,11.8,-2.8
COc1ccc(S(=O)(=O)NCCCn2ccnc2)cc1Cl,23.0,0.8,9.3,-3.7,4.9
COc1cccc(-n2nnnc2S(C)(=O)=O)c1,-77.2*,-8.4,2.1,0.2,-8.3
COc1cccc(C(=O)NCc2nc(-c3ccccc3)no2)c1OC,nt,8.3,5.3,-0.8,-20.6
CC(C)CCN(C(=O)c1ccncc1)c1c(N)n(Cc2ccccc2)c(=O)[nH]c1=O,18.2,-9.7,0.2,0.7,3.7
COc1ccc(-n2c(=S)[nH]c3cc(C(=O)NCc4ccco4)ccc3c2=O)c(OC)c1,-61.5*,-1.7,2.5,-3.0,-3.1
CCOC(=O)CC(NC(=O)CCc1c(C)nc2c(c1C)c(=O)n(C)c(=O)n2C)c1ccc(OCC)c(OC)c1 (centres undefined),nt,-32.7*,-0.2,-3.9,2.1
O=C(NC(c1ccccc1)c1cnccn1)C1CCN(CCCOc2ccccc2)CC1 (centres undefined),0.7,nt,nt,nt,-22.2
O=C1C2C3CC(C2C(=O)N1c1cccc(Cl)c1)[C@H](O)C3O (some centres undefined),7.4,8.5,2.0,-0.1,0.1
O=Nc1c(O)n(Cc2ccccc2)c2ccccc12,-0.1,12.8,2.0,24.8,6.1
COCCC1CCCCN1C(=O)c1cc(COc2cccc(C(C)=O)c2)on1 (centres undefined),22.0,-49.1*,11.5,-7.5,20.0
O=[N+]([O-])c1ccc(N2CCN(C(=S)NCc3ccc(Cl)cc3)CC2)cc1,-53.0*,-1.3,5.8,-4.2,-3.4
Cc1cc(=O)c2c(O)c3c(O)cc(=O)c4c3c3c(cc(O)c1c23)C(C)(C)C=4O,nt,nt,nt,nt,4.9
CC1CCN(C(=O)c2ccc(COc3ccccc3Cl)o2)CC1,?,-35.6*,21.8,-3.0,-12.7
O=C(CN1C(=O)COc2ccc(Cl)cc21)Nc1cccc(F)c1,nt,-9.8,20.1,-6.0,-1.4
